# From PubChem BioAssay
# Where “and” joins values, the source holds several entries; their conditions need not be identical. Equal entries are not always repeated. Calls of active or inactive are those of the source.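 How the source made its calls, unless noted: active means compounds whose cell count with miR-34 switched on is under 0.7 times the count with it off; inactive means the rest.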 Where a SMILES comes first, the peptide text is derived from it. [ ]: non-standard residue; d: D form. pGlu = O=C1CC[CH](C(=O)O)N1; Thz = O=C(O)[CH]1CSCN1
# What was measured:
# [1] = sensitizers of A549 cells to miR-34 induction, primary screen, imaging, A549 dox-inducible miR-34, nuclei and caspase counts (AID 1347080); conditions: A549 miR-34 inducible, Hoechst nuclei count, 48 h; further: test concentration not given here
# [2] = survival rescue of mitochondrial mutant cells in low glucose, primary screen, MELAS cybrids, Rieske KO mouse fibroblasts, CellTiter-Glo (AID 1508586;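 active means mean z-score across replicates of 1.96 or higher in either the MELAS or the Rieske mutant cell line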;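 further: test concentration not given here; z relative to plate mean and SD of compound and empty wells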)
# [3] = viability rescue of complex I mutant cybrids, primary screen, cell-based, galactose medium, ATP luminescence (AID 1645843;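 active means z-score of at least 1.8 in each of two replicates, scored against plate mean and spread of sample wells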;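 further: positive z means more ATP and so rescue of galactose-driven cybrid death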); conditions: complex I mutant cybrid cells, 72 h, stronger effect = higher value
# [4] = stronger effect = lower value, cell number ratio, induced over uninduced
# [5] = measured here: relative caspase fold change +Dox/-Dox
# [6] = measured here: total cells with miR-34 induction, stronger effect = lower value
# [7] = measured here: total cells without miR-34 induction
# [8] = MELAS cybrid survival, CellTiter-Glo 48 h, stronger effect = higher value
# [9] = Rieske KO mouse fibroblast survival, CellTiter-Glo 72 h
Structure (SMILES),"fold change [1, 4]","fold change [1, 5]","cell count [1, 6]","cell count [1, 7]","z-score [2, 8]","z-score [2, 9]",z-score [3]
O=C(O)c1ccc(O)cc1O,0.891 (inactive),0.246,8740,9810,-0.11 (inactive),-0.1,0.565 (inactive)
Cc1ccc(NC(=O)C2CC23CCCCC3)cn1 (stereo not drawn),0.887 (inactive),0.564,8250,9300,-0.13 (inactive),-0.332,-0.27 (inactive)
CC1OC(OC2C(CO)OC(OC3C(CO)OC(O)C(O)C3O)C(O)C2O)C(O)C(O)C1NC1C=C(CO)C(O)C(O)C1O (stereo not drawn),0.923 (inactive) and 1.03 (inactive),1.2 and 0.703,9530 and 7300,10300 and 7090,-0.375 (inactive),-0.157,0.475 (inactive)
COc1ccc(CN2CCN(c3nccc(-c4cn(C)nc4C)n3)CC2=O)cc1,0.778 (inactive),1.57,4640,5960,4.51 (active),2.53,-0.37 (inactive)
Cc1cc(C(=O)Nc2ccc3c(c2)CC(=O)N3)c(C)o1,0.929 (inactive),1.42,9120,9820,-0.11 (inactive),-0.503,-0.465 (inactive)
CN1CCN(Cc2ccc3nonc3c2)CC1CCO (stereo not drawn),0.893 (inactive),1.09,8970,10000,-0.262 (inactive),-0.13,-0.35 (inactive)
Cc1cnc(CN(C)C(=O)c2n[nH]c3ccccc23)[nH]1,0.891 (inactive),1.39,8830,9910,0.305 (inactive),-0.304,-0.445 (inactive)
Cc1cc(CN(C)C(=O)c2cc(-c3cnn(C(C)C)c3)nc3cc(F)ccc23)on1,0.883 (inactive),1.43,8520,9660,-1.12 (inactive),0.385,-0.48 (inactive)
O=C1CCC(C(=O)N2CSCC2C(=O)O)N1 (stereo not drawn) ([pGlu]-[Thz]-OH; configuration not given here),0.957 (inactive) and 1 (inactive),1.75 and 0.634,9270 and 8110,9680 and 8100,-0.302 (inactive),-0.109,0.45 (inactive)
COc1cc(CC2COC(=O)C2Cc2ccc(O)c(OC)c2)ccc1O (stereo not drawn),0.888 (inactive),0.681,8440,9500,-1.09 (inactive),-0.0925,-0.07 (inactive)
Cc1ccc2c(c1)N(Cc1nc(C(C)(C)C)no1)C(=O)CO2,1.19 (inactive),0.578,6310,5280,-0.543 (inactive),-0.423,-0.52 (inactive)
C=CCn1cc(-c2nc3c([nH]2)c(-c2cccnc2)nn3C)c(C)n1,0.874 (inactive),0.787,8680,9940,-1.29,2.45,-0.47 (inactive)
O=C(Nc1ccccc1)c1ccn[nH]1,0.856 (inactive),0.232,7620,8910,-0.292 (inactive),0.207,0.49 (inactive)
NC(=O)c1cncc(Br)c1,0.888 (inactive),0.503,8870,9990,0.375 (inactive),-0.195,0.76 (inactive)
Cc1csc2ncnc(-c3cccc4cccnc34)c12,0.931 (inactive),0.756,8530,9170,-0.57 (inactive),-0.471,-0.505 (inactive)
CN(C)C(=O)c1cc(-c2[nH]ncc2-c2ccccc2)c[nH]1,0.875 (inactive),0.578,7590,8680,1.27 (inactive),0.199,-0.655 (inactive)
CCc1nc(NC(=O)N(C)CC2Cc3ccccc3O2)nn1C (stereo not drawn),0.87 (inactive),1.41,9140,10500,0.229 (inactive),-0.335,-0.515 (inactive)
CC(=O)Nc1nc2c(s1)C(=O)NCCC2,0.907 (inactive),0.479,8770,9670,0.0141 (inactive),-0.403,0.685 (inactive)
NC(=O)c1c(NC(=O)C2CC2)sc2c1CCCC2,0.825 (inactive),0.622,7330,8890,-0.327 (inactive),0.409,0.65 (inactive)
NC1=NC(=O)C(=Cc2ccc(-c3ccc(C(=O)O)cc3)o2)S1,0.91 (inactive),0.479,8530,9370,0.721 (inactive),-0.231,0.485 (inactive)
O=C(c1ccnc(Cl)c1)N1CCc2[nH]nc(C3CCC3)c2C1,0.923 (inactive),0.638,9170,9930,-0.36 (inactive),0.475,-0.4 (inactive)
Cc1cc(-c2cnn(C)c2)nc(N)n1,0.853 (inactive),1.79,8800,10300,-0.132 (inactive),-0.642,-0.56 (inactive)
Cc1nc2cc(C(=O)N(C)Cc3cc(-c4cccnc4)no3)ccc2s1,0.86 (inactive),2.36,6380,7420,-0.957 (inactive),-0.223,-0.55 (inactive)
CCCn1ncc(NC(=O)Cn2cc(C)c(-c3cccc(Cl)c3)n2)n1,0.851 (inactive),1.04,7170,8420,-0.0413 (inactive),-0.435,1.05 (inactive)
